# Assay outcomes: PubChem, The Scripps Research Institute Molecular Screening Center
# Rows were chosen to be rich in hits. Some 4.1% of all compounds tested hit in one or more screens of this group.
# hgDAF12 agonist = hgDAF-12 agonism, primary luciferase screen; 1.8% of 370,000 active; AID 687014; activation, % at 6.8 µM; HEK293 GAL4-hgDAF12 UAS-luciferase reporter, agonist luminescence; normalized to butyrate control;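 active = activation above a cutoff set at the mean of all screened compounds plus 3 SD, cut at about 10% in these data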;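 note: 0% = DMSO wells and 100% = sodium butyrate wells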
# DAX1 inh-1 = inhibits human nuclear receptor DAX1 | P51843 | HEK293 Gal4-DAX1 luciferase reporter, luminescence | inhibition, % at 6.75 µM | 0.99% of 340,000 active | AID 504766;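 active = inhibition above the mean over all tested compounds plus 3 SD, cut at about 4.2% in these data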;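 note: 0% = DAX1-transfected cells with DMSO and 100% = empty-vector control cells with DMSO; inhibition shows as a rise in luminescence from relieved DAX1 repression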
# hcDAF-12 act = activators of H. contortus DAF-12 nuclear receptor; activation, % at 6.8 µM; HEK293 hcDAF-12 lit1-tk-luc reporter, luminescence; 0% DMSO, 100% Δ7-dafachronic acid; 1.4% of 370,000 active;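 active = activation above the mean of all tested compounds plus 3 SD, cut at about 5.5% in these data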;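 note: 100% = response to 3 µM Δ7-dafachronic acid high control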
# ssDAF12 agonist = activates DAF-12 receptor from parasite S. stercoralis; 1% of 370,000 active; HEK293 ssDAF-12/GRIP1 lit1-tk-luc reporter, luminescence; % of 3 µM dafachronic acid response; activation, % at 6.8 µM;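 active = activation above the mean over all tested compounds plus 3 SD, cut at about 0.9% in these data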;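 note: 0% = DMSO-only wells and 100% = 3 µM delta7-dafachronic acid wells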
# DAX1 inh-2 = blocks DAX1 repression of SF-1 activated StAR promoter; HEK293T StAR-luciferase reporter, SF-1/DAX-1 repression relief; inhibition, % at 6.8 µM; 1.1% of 370,000 active; AID 652010;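 active = inhibition above the mean over all tested compounds plus 3 SD, cut at about 3.6% in these data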;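 note: 0% = DAX-1 cells with DMSO and 100% = cells lacking DAX-1 with DMSO; higher inhibition means more luminescence from relief of DAX-1 repression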
# LXR ag = activates human LXR-beta, counter-screen for hcDAF-12 agonists; AID 743027; activation, % at 6.8 µM; shares compounds with hcDAF-12 act; 3,400 tested, under 10 active; HEK293 Gal4-LXR tk-luc reporter, luminescence, 24 h; normalized: DMSO 0%, positive control 100%;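 active = mean percent activation of the reporter above a cutoff set as the average over tested compounds plus their standard deviation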
# Target sequence (P55055 whole entry, looked up, the tested form may be a part): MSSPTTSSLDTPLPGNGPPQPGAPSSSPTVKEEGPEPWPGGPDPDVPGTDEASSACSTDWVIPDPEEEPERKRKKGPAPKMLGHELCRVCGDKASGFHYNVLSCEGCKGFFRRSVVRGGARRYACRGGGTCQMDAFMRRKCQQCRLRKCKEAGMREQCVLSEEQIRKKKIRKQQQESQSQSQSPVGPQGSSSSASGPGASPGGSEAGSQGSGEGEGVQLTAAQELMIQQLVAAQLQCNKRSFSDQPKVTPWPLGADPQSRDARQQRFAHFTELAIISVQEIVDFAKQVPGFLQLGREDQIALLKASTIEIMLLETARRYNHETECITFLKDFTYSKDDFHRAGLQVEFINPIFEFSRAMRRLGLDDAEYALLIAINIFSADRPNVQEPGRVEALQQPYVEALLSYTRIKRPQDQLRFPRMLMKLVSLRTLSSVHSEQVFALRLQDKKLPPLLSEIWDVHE
# hcDAF12 conf = confirmation of H. contortus DAF-12 agonists. shares compounds with hcDAF-12 act. activation, % at 6.8 µM. HEK293 hcDAF-12 lit1-tk-luc reporter, luminescence; % of Δ7-dafachronic acid response. AID 743032. 61% of 3,400 active;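 active = mean activation across triplicate tests above the threshold derived from the earlier primary screen, cut at about 5.5% in these data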;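 note: 0% = DMSO only wells and 100% = 3 µM Δ7-dafachronic acid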
# * hit, by the source's call; . = no result given.
SMILES,hgDAF12 agonist,DAX1 inh-1,hcDAF-12 act,ssDAF12 agonist,DAX1 inh-2,LXR ag,hcDAF12 conf
COc1cccc(-c2cc(CNC(=O)[C@H]3O[C@@H](n4cnc(C(N)=O)n4)[C@H](O)[C@@H]3O)no2)c1,0,.,-1,-1,2,.,.
COc1ccc2c(c1)CCCN2C(=O)C1CCCN(S(=O)(=O)c2cc(OC)ccc2OC)C1 (centres undefined),-1,.,-1,-2,-1,.,.
Cc1ccc(/C(O)=C2\C(=O)C(=O)N(Cc3cccnc3)C2c2ccccc2[N+](=O)[O-])cc1 (centres undefined),13*,0,9.7*,1.7*,2,0,6.8*
COC(=O)C1CN(Cc2ccc(Cl)cc2)CCS(=O)(=O)N1Cc1cn(Cc2ccc(OC)cc2)nn1 (centres undefined),3,.,-2,-1,-1,.,.
Nn1c(SCc2cccc3ccccc23)nnc1-c1cc(-c2ccc(F)cc2)n[nH]1,3,.,-3,-1,-2,.,.
O=C(Nc1ccccn1)c1cc2ccccc2o1,3,-4,10*,0,3,1,13*
CCCc1cc(C(=O)Nc2cccc(Cl)c2)no1,8,1,9.4*,-1,1,1,3
CC(=O)c1c(C)[nH]c(C(=O)Nc2ccc(Cl)cc2)c1C,9,1,4,0,1,.,.
S=C1NC2(CCCC2)Nc2ccccc21,3,2,6.7*,0,0,0,5
O=C(NC1CCCCN(Cc2ccc(Cl)cc2)C1=O)c1cc(-c2ccccc2)no1 (centres undefined),-1,.,3,0,-2,.,.
CC(C)(C)NC(=S)N/N=C/c1cc(Br)c(O)c(Br)c1,1,2,7.4*,1,0,0,1
O=C(Nc1ccc(F)c([N+](=O)[O-])c1)C(=O)c1c(O)[nH]c2ccccc12,2,4,6.9*,0,0,0,4
CN(C)S(=O)(=O)c1ccc(Cl)c(-c2nnc3n2CCCCC3)c1,0,1,7.8*,0,1,0,3
COc1ccc(OC)c(S(=O)(=O)N2CCCC(C(=O)N3CCN(Cc4ccccc4)CC3)C2)c1 (centres undefined),-3,.,-1,-1,-2,.,.
O=C(NCCc1c[nH]c2ccccc12)OCc1cn(Cc2cccc(Cl)c2)nn1,7,.,6.6*,-1,0,0,-1
CCc1c(-c2cccc(OC)c2)ncn1CCc1ccccc1OC,1,.,1,-2,-3,.,.
CCN(CC)c1ccc(/C=N/NC(=O)c2ccccn2)cc1,11*,4,6.8*,1,1,1,7.1*
Cc1ccc(C(=O)/C=C/c2c[nH]c3ccccc23)cc1,8,2,8.6*,0,1,0,4
COc1ccc(CN2C3=N[C@H](c4ccccc4)CC(=O)N3/C(=C\c3ccccc3)C2c2ccco2)c(OC)c1 (some centres undefined),-1,.,0,0,0,.,.
Cc1cc(N)n2ncc(-c3ccc(Cl)cc3)c2n1,10,1,6.7*,0,3,1,5
C[C@H]1[C@@H](OC(=O)NC2CCCCC2)CC[C@@]23CCCN2C(=O)CCC[C@@H]13,-2,.,0,-2,.,.,.
c1ccc2[nH]c(-c3ccc4c(c3)OCO4)nc2c1,12*,.,9.9*,0,2,1,5
COc1ccc(NC(=O)c2sc(SC)nc2N)cc1,13*,1,7.3*,1.3*,1,1,9.2*
CC1CCc2nn(CC(=O)N3CCCCCC3)cc2C1 (centres undefined),-1,2,-1,-1,0,.,.
CNC(=O)c1csc(-c2cccs2)n1,4,1,5,0,0,.,.
SMILES,hgDAF12 agonist,DAX1 inh-1,hcDAF-12 act,ssDAF12 agonist,DAX1 inh-2,LXR ag,hcDAF12 conf
CCOc1ccc(C=Nc2cccc3ncccc23)cc1,0,2,9.2*,0,-1,0,4
C=CCN=C1NC(c2cccc(Cl)c2)C(C(=O)OC)=C(C)N1Cc1cccc(C(F)(F)F)c1 (centres undefined),1,.,0,-1,-1,.,.
COc1ccc2nc(C)cc(Nc3ccc(N4CCN(C)CC4)cc3)c2c1,5,-1,13*,0.9*,0,1,12*
c1ccc2nc(-c3nc4ccccc4[nH]3)ccc2c1,13*,-4,21*,1.1*,1,2,21*
CN(C)CC(=O)N[C@H]1C[C@@H]2O[C@@H](CO)CC[C@@H]2O[C@@H]1CCc1ccc(-c2ccc(F)cc2)cc1,-1,.,-3,-2,-1,.,.
CCCCn1cnc2c(sc3nc4c(cc32)CSC(C)(C)C4)c1=O,13*,3,7.0*,0,1,1,5.6*
O=C(Nc1ccc2cccnc2c1)c1ccc(Br)cc1,7,3,8.6*,0,0,0,7.0*
Cc1ccsc1/C=N/NC(=O)c1ccc2c(c1)OCCO2,13*,-1,8.1*,1,2,2,12*
O=C(CS(=O)(=O)c1ccccc1)Nc1nc2ccccc2s1,5,1,7.1*,0,0,0,3
Cc1noc(C(=O)Nc2cccc(Cl)c2)c1Cl,6,3,3,1,0,.,.
O=C(NC1CCCCCCC1)C1CCCN(S(=O)(=O)c2cnc[nH]2)C1 (centres undefined),0,0,0,-1,0,.,.
c1ccc(-c2cnnc(-c3ccccn3)n2)cc1,5,2,7.1*,-1,2,0,2
COc1cc(OC)cc(C(=O)NC(=S)NNC(=O)c2cnccn2)c1,1,1,-1,-2,0,.,.
CN(C)c1ccc(N=Nc2ccccc2Br)cc1,12*,0,20*,1.6*,3,2,19*
Cn1c(=O)c2c(c3ccccc31)OC(C)(C)C=C2,0,.,-3,-1,0,.,.
O=C(CSc1nnc(COc2ccccc2)n1-c1ccccc1)Nc1ccc2c(c1)OCCO2,-3,.,-2,-2,2,.,.
O=S(=O)(c1ccc(F)cc1)N1CCN(CCc2ccccc2)CC1,-3,0,6.8*,-1,0,0,-1
C#CCNC(=O)C[C@H]1C[C@@]2(C(=O)OC)C(=C[C@H](C(C)(C)C)O[C@@H]2C)N(CCc2ccc(OC)c(OC)c2)C1=O,-1,.,-2,-1,0,.,.
O=C(NCc1cccnc1)c1ccc(NC(=O)c2ccco2)cc1,1,1,0,-1,0,.,.
CC(C)CNc1cccc2c1S(=O)(=O)N[C@@H](Cc1ccccc1)CO2,2,.,-1,-1,-1,.,.
